What all share (details): mRNA level, 48 h; actives raise or lower the signal
Read-out in assay [1]: Alkaline Phosphatase, Placental (ALPP) gene, ALPP (gene 250)
Put plainly: LTEA_HepaRG_ALPP: Life Technologies and Expression Analysis (LTEA) Assay for Alkaline Phosphatase, Placental (ALPP) gene using HepaRG (AID 2283468). The procedure, abridged: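 Using human liver HepaRG cells, chemicals are tested in duplicate over 48 h at half-log concentrations topping at 100 uM; phenobarbital 1 mM serves as induction control. ALPP mRNA change by qRT-PCR, bidirectional fit against vehicle.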

Read-out in assay [2]: Bcl-2 (BAD) gene, BAD (gene 572)
Put plainly: LTEA_HepaRG_BAD: Life Technologies and Expression Analysis (LTEA) Assay for Bcl-2 (BAD) gene using HepaRG (AID 2283469). A digest of the protocol:
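BAD transcript change, measured by qRT-PCR against three housekeeping genes and fitted in both directions relative to 0.5% DMSO, after 48 h chemical treatment of human HepaRG liver cells at concentrations up to 100 uM.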

Read-out in assay [3]: Bcl-2 (BAX) gene, BAX (gene 581)
Put plainly: LTEA_HepaRG_BAX: Life Technologies and Expression Analysis (LTEA) Assay for Bcl-2 (BAX) gene using HepaRG (AID 2283470). A digest of the protocol:
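Differentiated HepaRG cells exposed 48 h in serum-free induction medium, eight half-log concentrations from 100 uM, in duplicate, 0.5% DMSO vehicle. BAX mRNA by TaqMan qRT-PCR, normalised to ACTB, GAPDH and POLR2A.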

Read-out in assay [4]: adenosine kinase (ADK) gene, ADK (gene 132)
Description: LTEA_HepaRG_ADK: Life Technologies and Expression Analysis (LTEA) Assay for adenosine kinase (ADK) gene using HepaRG (AID 2283471). The procedure, abridged: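 Read-out is ADK transcript level measured by qRT-PCR and normalised to three housekeeping genes. Cells are human HepaRG, dosed for 48 h at up to 100 uM in 0.5% DMSO. Gain or loss of signal is fitted against DMSO controls.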

Read-out in assay [5]: Alpha-fetoprotein (AFP) gene, AFP (gene 174)
Description: LTEA_HepaRG_AFP: Life Technologies and Expression Analysis (LTEA) Assay for Alpha-fetoprotein (AFP) gene using HepaRG (AID 2283472). The procedure, abridged:
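Differentiated human HepaRG cells exposed 48 h in serum-free induction medium, 8-point half-log series from 100 uM in 0.5% DMSO, duplicate. AFP mRNA by qRT-PCR, normalized to ACTB, GAPDH, POLR2A; bidirectional fit vs DMSO.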

Read-out in another assay: BCL2L11 (gene 10018)
Put plainly: LTEA_HepaRG_BCL2L11: Life Technologies and Expression Analysis (LTEA) Assay for Bcl-2 (BCL2L11) gene using HepaRG (AID 2283473). The procedure, abridged:
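Human hepatic HepaRG cultures are treated 48 h with test chemicals (maximum 100 uM, 0.5% DMSO vehicle). Expression of BCL2L11 is measured by qRT-PCR against ACTB, GAPDH and POLR2A, with activity in either direction scored relative to vehicle.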

Read-out in assay [6]: Apolipoprotein A-V (APOA5) gene, APOA5 (gene 116519)
Description: LTEA_HepaRG_APOA5: Life Technologies and Expression Analysis (LTEA) Assay for Apolipoprotein A-V (APOA5) gene using HepaRG (AID 2283474). The procedure, abridged:
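Concentration-response of APOA5 expression in HepaRG: eight half-log doses to 100 uM, 48 h, qRT-PCR normalized to ACTB/GAPDH/POLR2A, bidirectional fitting with 0.5% DMSO as baseline.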

Read-out in assay [7]: Apoptosis regulator Bcl-2 (Homo sapiens) (UniProt P10415)
Description: LTEA_HepaRG_BCL2: Life Technologies and Expression Analysis (LTEA) Assay for Bcl-2 gene using HepaRG (AID 2283475). The procedure, abridged: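 Differentiated human HepaRG cells in serum-free induction medium exposed 48 h, in duplicate, to 8-point half-log series from 100 uM in 0.5% DMSO. BCL2 mRNA by qRT-PCR (TaqMan/Fluidigm), normalized to ACTB, GAPDH, POLR2A; bidirectional fit against DMSO.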

Read-out in assay [8]: Bcl-2 (BID) gene, BID (gene 637)
Put plainly: LTEA_HepaRG_BID: Life Technologies and Expression Analysis (LTEA) Assay for Bcl-2 (BID) gene using HepaRG (AID 2283476). The procedure, abridged: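 Gene expression by qRT-PCR in HepaRG cells after 48 h exposure, duplicate wells, eight half-log concentrations topping at 100 uM in 0.5% DMSO. Normalized to ACTB, GAPDH, POLR2A; bidirectional fitting relative to DMSO.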

Read-out in another assay: Caspase-3 (Homo sapiens) (UniProt P42574)
Description: LTEA_HepaRG_CASP3: Life Technologies and Expression Analysis (LTEA) Assay for cysteine-aspartic acid protease (CASP3) using HepaRG (AID 2283477). The procedure, abridged:
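Transcript-level assay: CASP3 mRNA in human HepaRG after 48 h treatment, eight half-log concentrations from 100 uM in 0.5% DMSO, quantified by qRT-PCR.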

Read-out in assay [9]: Cytochrome P450 (CYP24A1), CYP24A1 (gene 1591)
Put plainly: LTEA_HepaRG_CYP24A1: Life Technologies and Expression Analysis (LTEA) Assay for Cytochrome P450 (CYP24A1) using HepaRG (AID 2283478). The procedure, abridged: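 Gene expression of CYP24A1 by TaqMan qRT-PCR in HepaRG after 48 h treatment, highest concentration 100 uM; activity fitted in both directions relative to DMSO vehicle.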

Read-out in assay [10]: Cytochrome P450 (CYP1A2), CYP1A2 (gene 1544)
Put plainly: LTEA_HepaRG_CYP1A2: Life Technologies and Expression Analysis (LTEA) Assay for Cytochrome P450 (CYP1A2) using HepaRG (AID 2283479). The procedure, abridged: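 In duplicate wells, HepaRG cultures maintained in 0.5% DMSO were treated 48 h across an 8-point, half-log series topping at 100 uM; phenobarbital (1 mM) served as induction control. Expression was read by qRT-PCR.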

Read-out in assay [11]: cysteine-aspartic acid protease (CASP8), CASP8 (gene 841)
Put plainly: LTEA_HepaRG_CASP8: Life Technologies and Expression Analysis (LTEA) Assay for cysteine-aspartic acid protease (CASP8) using HepaRG (AID 2283480). The procedure, abridged: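 HepaRG, 48 h exposure, duplicate wells; 8 conc, half-log from 100 uM, 0.5% DMSO. Serum-free induction medium. CASP8 mRNA by TaqMan qRT-PCR, norm. ACTB/GAPDH/POLR2A; gain/loss fitted vs DMSO.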

Read-out in assay [12]: Cytochrome P450 (CYP2B6), CYP2B6 (gene 1555)
Description: LTEA_HepaRG_CYP2B6: Life Technologies and Expression Analysis (LTEA) Assay for Cytochrome P450 (CYP2B6) using HepaRG (AID 2283481). A digest of the protocol: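 Human HepaRG, 48 h dosing, 0.5% DMSO vehicle, top dose 100 uM. CYP2B6 transcript by qRT-PCR, housekeeping-normalized, bidirectional curve fit.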

Read-out in assay [13]: Cytochrome P450 2C19 (Homo sapiens) (UniProt P33261)
Put plainly: LTEA_HepaRG_CYP2C19: Life Technologies and Expression Analysis (LTEA) Assay for CYP2C19 using HepaRG (AID 2283482). A digest of the protocol: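 Endpoint: CYP2C19 mRNA change, bidirectional fit vs 0.5% DMSO. Cells: HepaRG, 48 h exposure, eight-point series topping at 100 uM. Quantitation: qRT-PCR normalized to ACTB, GAPDH, POLR2A.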

Read-out in the next assay: CYP2C8 (gene 1558)
Description: LTEA_HepaRG_CYP2C8: Life Technologies and Expression Analysis (LTEA) Assay for CYP2C8 using HepaRG (AID 2283483). A digest of the protocol:
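CYP2C8 mRNA induction or loss, by qRT-PCR normalized to ACTB/GAPDH/POLR2A, is read in HepaRG cells after 48 h treatment. Concentrations run from 100 uM down in half-log dilutions, with 0.5% DMSO as vehicle and baseline.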

Read-out in another assay: CYP2C9 (gene 1559)
Put plainly: LTEA_HepaRG_CYP2C9: Life Technologies and Expression Analysis (LTEA) Assay for CYP2C9 using HepaRG (AID 2283484). A digest of the protocol:
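Cells plated 48 h, switched to serum-free induction medium, then treated in duplicate for 48 h at eight concentrations (max 100 uM, 0.5% DMSO). RNA then analysed by qRT-PCR for CYP2C9; curves fitted in both directions relative to DMSO.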

Read-out in the next assay: CYP2E1 (gene 1571)
Put plainly: LTEA_HepaRG_CYP2E1: Life Technologies and Expression Analysis (LTEA) Assay for CYP2E1 using HepaRG (AID 2283485). The procedure, abridged: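 HepaRG cells, plated 48 h, then exposed 48 h in serum-free induction medium to eight half-log concentrations from 100 uM in 0.5% DMSO, duplicate. CYP2E1 mRNA by qRT-PCR, normalized to ACTB/GAPDH/POLR2A; bidirectional fit versus DMSO.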

Read-out in the next assay: CYP4A11 (gene 1579)
Put plainly: LTEA_HepaRG_CYP4A11: Life Technologies and Expression Analysis (LTEA) Assay for CYP4A11 using HepaRG (AID 2283486). The procedure, abridged: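 Human hepatic HepaRG cultures receive duplicate 48 h exposures across a concentration-response series topping at 100 uM. Expression changes in CYP4A11 are measured by qRT-PCR relative to DMSO controls.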

Read-out in assay [14]: Cytochrome P450 3A4 (Homo sapiens) (UniProt P08684)
Put plainly: LTEA_HepaRG_CYP3A4: Life Technologies and Expression Analysis (LTEA) Assay for CYP3A4 using HepaRG (AID 2283487). The procedure, abridged:
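HepaRG, 48 h exposure, 8-pt CRC from 100 uM (half-log), 0.5% DMSO, duplicates; serum-free induction medium. Readout: CYP3A4 mRNA, qRT-PCR, ACTB/GAPDH/POLR2A normalization. Bidirectional fit vs DMSO.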

Structures are written as SMILES. Active and inactive are the calls of the source. The calls were made as follows: active = hit-call score of the fitted dose curve at least 0.9, where 1 is the maximum; inactive = score below 0.9.

Chain of Cytochrome P450 2C19 (Homo sapiens) (P33261 whole entry, looked up): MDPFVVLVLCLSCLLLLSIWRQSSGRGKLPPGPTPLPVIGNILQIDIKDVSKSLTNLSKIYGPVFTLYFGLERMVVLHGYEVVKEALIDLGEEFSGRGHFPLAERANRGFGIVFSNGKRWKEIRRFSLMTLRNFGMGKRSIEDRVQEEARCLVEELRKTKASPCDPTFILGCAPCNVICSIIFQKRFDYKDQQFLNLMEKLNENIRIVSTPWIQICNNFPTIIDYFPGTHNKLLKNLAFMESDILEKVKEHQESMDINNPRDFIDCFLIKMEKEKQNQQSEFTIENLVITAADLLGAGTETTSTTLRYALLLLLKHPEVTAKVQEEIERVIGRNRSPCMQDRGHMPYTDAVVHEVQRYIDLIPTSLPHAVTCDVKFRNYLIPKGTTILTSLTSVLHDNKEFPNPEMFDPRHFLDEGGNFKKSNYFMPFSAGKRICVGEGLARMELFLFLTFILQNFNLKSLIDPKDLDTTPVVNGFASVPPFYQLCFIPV
Chain of Apoptosis regulator Bcl-2 (Homo sapiens) (P10415 whole entry, looked up): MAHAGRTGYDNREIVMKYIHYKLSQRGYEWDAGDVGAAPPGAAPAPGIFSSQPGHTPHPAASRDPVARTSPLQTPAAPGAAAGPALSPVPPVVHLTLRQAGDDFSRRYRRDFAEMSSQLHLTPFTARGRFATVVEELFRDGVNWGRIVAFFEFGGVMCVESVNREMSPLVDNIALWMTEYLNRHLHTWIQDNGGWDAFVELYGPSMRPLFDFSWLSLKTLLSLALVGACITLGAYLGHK
Chain of Cytochrome P450 3A4 (Homo sapiens) (P08684 whole entry, looked up): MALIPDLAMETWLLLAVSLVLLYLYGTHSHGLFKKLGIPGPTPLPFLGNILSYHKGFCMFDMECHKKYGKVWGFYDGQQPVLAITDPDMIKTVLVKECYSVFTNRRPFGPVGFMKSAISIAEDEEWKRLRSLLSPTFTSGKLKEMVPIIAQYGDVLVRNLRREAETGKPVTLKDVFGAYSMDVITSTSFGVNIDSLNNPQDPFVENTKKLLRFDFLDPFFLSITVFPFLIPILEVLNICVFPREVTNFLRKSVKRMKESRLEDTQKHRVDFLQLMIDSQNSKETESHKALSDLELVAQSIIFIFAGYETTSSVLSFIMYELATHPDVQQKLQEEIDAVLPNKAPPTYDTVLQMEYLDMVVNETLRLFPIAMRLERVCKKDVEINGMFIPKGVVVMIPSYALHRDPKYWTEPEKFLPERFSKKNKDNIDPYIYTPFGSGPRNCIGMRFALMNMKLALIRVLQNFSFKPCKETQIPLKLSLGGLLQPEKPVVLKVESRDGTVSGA
Chain of Caspase-3 (Homo sapiens) (P42574 whole entry, looked up): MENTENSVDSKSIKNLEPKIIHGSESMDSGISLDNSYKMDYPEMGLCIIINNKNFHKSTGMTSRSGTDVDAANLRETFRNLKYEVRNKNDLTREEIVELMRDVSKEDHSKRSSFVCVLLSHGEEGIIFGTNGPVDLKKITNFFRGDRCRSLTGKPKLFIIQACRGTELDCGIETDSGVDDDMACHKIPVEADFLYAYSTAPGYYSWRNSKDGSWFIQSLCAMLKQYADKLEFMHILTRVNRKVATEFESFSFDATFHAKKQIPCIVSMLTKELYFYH

Take `CCC(C)(c1ccc(O)cc1)c1ccc(O)cc1`: the outcome (in [1]; in [2]; in assay [3]; in assay [4]; with BCL2L11 (gene 10018); in [6]) was inactive. Moreover, the compound was classed as inactive (in assay [7]; in assay [8]; with Caspase-3 (Homo sapiens); in assay [9]; in assay [11]; in [12]). Further, the compound was called inactive (in assay [13]; in the assay with CYP2C8 (gene 1558); with CYP2C9 (gene 1559); with CYP2E1 (gene 1571); with CYP4A11 (gene 1579); in assay [14]). Moreover, the AC50 was 50 µM (active) in assay [5] and 89.2 µM (active) in assay [10].

Take `N#Cc1ccc(N(CC(N)=O)CC(F)(F)F)cc1C(F)(F)F`: the compound was called inactive (in assay [1]; in assay [2]; in [3]; in [4]; in assay [5]; in the assay with BCL2L11 (gene 10018)). Also, the outcome (in assay [6]; in assay [7]; with Caspase-3 (Homo sapiens); in [9]; in [10]; in assay [11]) was inactive. In addition, the compound was classed as inactive (in the assay with CYP2C8 (gene 1558); with CYP2C9 (gene 1559); with CYP4A11 (gene 1579); in assay [14]). In addition, the half-maximal activity concentration (AC50) was 0.159 µM (active) in assay [12], 19.3 µM (active) in [13] and 0.537 µM (active) with CYP2E1 (gene 1571).

Take `CCCN(CCC)N=O`: the result (in assay [1]; in assay [2]; in [3]; in assay [4]; in assay [5]; in the assay with BCL2L11 (gene 10018)) was inactive. Also, the compound was called inactive (in assay [6]; in assay [7]; in assay [8]; with Caspase-3 (Homo sapiens); in [9]; in assay [10]). The call (in assay [11]; in assay [13]; with CYP2C8 (gene 1558); with CYP2C9 (gene 1559); with CYP2E1 (gene 1571); with CYP4A11 (gene 1579)) was inactive. The call in [14] was inactive. The AC50 in [12] was 11 µM (active).

In the case of `ClC1=C(Cl)[C@]2(Cl)[C@@H]3[C@@H](Cl)[C@H]4O[C@H]4[C@@H]3C1(Cl)C2(Cl)Cl`, the outcome (in [1]; in assay [2]; in [3]; in assay [4]; with BCL2L11 (gene 10018); in assay [6]) was inactive. Besides, the compound was called inactive (in [7]; in the assay with Caspase-3 (Homo sapiens); in assay [9]; in assay [10]; in [11]; in the assay with CYP2C8 (gene 1558)). Further, in the assay with CYP2C9 (gene 1559), the outcome was inactive. The AC50 in assay [5] is 21.9 µM (active); in [12] it was 0.526 µM (active); in assay [13], 1.21 µM (active); with CYP2E1 (gene 1571), 25.5 µM (active); with CYP4A11 (gene 1579), 31.1 µM (active); in [14], 1.35 µM (active).

As to `Cc1cccc([N+](=O)[O-])c1`, the compound was called inactive (in assay [1]; in assay [2]; in [3]; in assay [4]; in assay [5]; with BCL2L11 (gene 10018)). For the same compound, the call (in assay [6]; in assay [7]; in assay [8]; in the assay with Caspase-3 (Homo sapiens); in [9]; in assay [10]) was inactive. Moreover, the result (in assay [11]; in assay [13]; with CYP2C8 (gene 1558); with CYP2C9 (gene 1559); with CYP2E1 (gene 1571); in the assay with CYP4A11 (gene 1579)) was inactive. For the same compound, the compound was classed as inactive in assay [14]. Further, in assay [12], the AC50 is 8.74 µM (active).

Turning to `Cc1ccccc1O`, the outcome (in assay [1]; in assay [2]; in assay [3]; in assay [4]; in [5]; in the assay with BCL2L11 (gene 10018)) was inactive. Also, the compound was called inactive (in assay [6]; in [7]; in [8]; in the assay with Caspase-3 (Homo sapiens); in assay [9]; in [10]). Moreover, the compound was called inactive (in assay [11]; in assay [13]; with CYP2C8 (gene 1558); with CYP2C9 (gene 1559); with CYP2E1 (gene 1571); with CYP4A11 (gene 1579)). In addition, the result in [14] was inactive. In addition, in assay [12], the AC50 is 24.4 µM (active).

The record behind these values is PubChem BioAssay (EPA / NIEHS).
